Assay results taken from PubChem BioAssay (NCATS).
Inconclusive results are not listed. The source made the active and inactive calls. Calls come from the whole dose curve; as a rule, active = well fitted inhibition curve with a large enough effect; inconclusive = small, poorly fitted or top-dose-only effect; inactive = flat fitted curve, though single readings scatter.

Biological target: Phospholipid hydroperoxide glutathione peroxidase GPX4 (Homo sapiens) (UniProt P36969)
Assay: Primary qHTS Assay for Inhibitors of Recombinant Selenoprotein Glutathione Peroxidase 4 (GPX4) (AID 1845192); note: nearly all actives have a fitted effect of over 65% in size
Conditions: recombinant GPX4, GR-coupled NADPH fluorescence, 15 min; series mostly up to 50 µM; activity change, negative = inhibition: at the top concentration
Source text: Assay Provider: Elias S.J. Arner MD PhD.
Department of Medical Biochemistry and Biophysics
Karolinska Institutet, Solna, Stockholm, Sweden
Selenoprotein glutathione peroxidases (GPX), like the ubiquitously expressed GPX1 and the ferroptosis modulator GPX4, enact their antioxidant activities by reducing hydroperoxides using glutathione. […] GPX1 and GPX4 inhibitors have thus shown promise as anti-cancer agents. Existing inhibitors are often promiscuous, or modulate GPX activity only indirectly, so novel direct inhibitors identified through screening against GPX1 and GPX4 could be valuable. Here, we developed optimized glutathione reductase (GR)-coupled GPX assays for the biochemical high-throughput screen (HTS) of almost 12,000 compounds with known mechanisms of action. Initial hits were triaged using a GR counter-screen, assessed for isoform specificity using a separate GPX2 assay, and were assessed for general selenocysteine-targeting activity using a thioredoxin reductase (TXNRD1) assay. With this suite of assays, we identified novel GPX1/GPX2- and GPX4-specific inhibitors and can here present a validated pipeline for future discovery research for selenoprotein-targeting agents.
SEQUENCE No. (e.g., 1, 2, 3, etc.); […] (e.g., Cells, Incubation, Reagent, etc.); VALUE; DESCRIPTION.
1; Reagent 1; 3 uL; 333.33 nM GPx4 enzyme or no enzyme control in 1536-well, black, solid Greiner assay plate.
2; Compound; 25 nL; Kalypsis pin tool (Wako USA) equipped with a 1536-well pin head.
3; Incubation; 30 min; room temperature.
4; Reagent 2; 1 uL; 500 nM GR, 5 mM GSH, 2.5 mM NADPH solution
5; Reagent 3; 1 uL; 2.5 mM CHP in 50% EtOH.
6; Detection; Fluorescence; ViewLux microplate reader, excitation 340 nm and emission 450 nm.
7; Incubation; 15 min; room temperature.
8; Detection; Fluorescence; ViewLux microplate reader, excitation 340 nm and emission 450 nm.
NOTES (numbers refer to Sequence numbers above)
1. 3 µL of 333.33 nM GPX4 and 0.016% BSA in assay buffer (50 mM Tris-HCl, 2 mM EDTA (pH 7.5), 150 mM NaCl) was added to columns 3-48 of 1536-well plates using a BioRAPTR Flying Reagent Dispenser (Let's Go Robotics (LGR), Carlsbad, CA). A no-enzyme control (0.01% BSA in TES assay buffer) was added to columns 1-2.
2. 25 nL, library and DMSO controls were added to each well with a pin tool (Kalypsys).
3. The assay plates were incubated for 30 minutes at room temperature.
4. 1 µL of master mix (500 nM glutathione reductase (GR), 5 mM reduced glutathione (GSH), 2.5 mM NADPH in assay buffer) was added.
5. 1 µL of cumene hydroperoxide (CHP) ([2.5 mM] in 50% EtOH) was then added within 5 minutes to initiate the reaction. Final concentrations were: 200 nM GPX4, 1 mM GSH, 0.5 mM CHP, 0.5 mM NADPH, 100 nM GR, 0.01% BSA.
6. Initial fluorescence readout (t=0) at 340/450 nm was measured using a ViewLux multimodal detector (PerkinElmer, Waltham, MA).
8. Endpoint fluorescence readout (t=15) at 340/450 nm was measured 15 min after room temperature incubation.
% is set by controls: 0 for no effect and ±100 for the full control effect; potency is the fitted concentration of half-maximal effect.

Phospholipid hydroperoxide glutathione peroxidase GPX4 (Homo sapiens), sequence (P36969 whole entry, looked up): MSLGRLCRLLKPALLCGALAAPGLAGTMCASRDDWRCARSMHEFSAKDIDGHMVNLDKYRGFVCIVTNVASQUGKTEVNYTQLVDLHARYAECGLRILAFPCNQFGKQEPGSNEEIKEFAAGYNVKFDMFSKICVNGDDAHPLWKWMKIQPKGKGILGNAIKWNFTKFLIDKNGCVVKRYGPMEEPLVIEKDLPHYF

Compound | activity change, negative = inhibition | outcome | Potency
COc1cc2c3c(n(CCCn4ccnc4)c(=O)c2cc1OC)-c1cc2c(cc1C3=O)OCO2 | 4.54% (inactive) | – | –
O=C(CCc1ccc(O)cc1)c1c(O)cc(O)cc1O[C@@H]1O[C@H](CO)[C@@H](O)[C@H](O)[C@H]1O | -42.8% (inactive) | – | –
COc1ccc(CNC(=O)c2cc(-c3cncc(Cl)c3)cnc2-c2ccccn2)nc1OC | – | inactive | –
C[C@H]1CN(C2COC2)CCN1c1ccc(Nc2cc(-c3ccnc(N4CCn5c(cc6c5CC(C)(C)C6)C4=O)c3CO)cn(C)c2=O)nc1 | -18.1% (inactive) | – | –
C[C@H](NC(=O)CCC(F)(F)F)C(=O)N[C@@H]1C(=O)N(CCO)c2ncccc2-c2ccccc21 | -12.9% (inactive) | – | –
Cc1ccc(NS(=O)(=O)c2ccc3c(c2)C2C=CCC2C(c2ccc(C(=O)O)cc2)N3)cc1C (stereo not given) | – | – | 22.7 µM (active)
Cn1cc(-c2nc(N[C@@H]3CCCC[C@@H]3N)c(F)c3c2C(=O)NC3)cn1 | – | inactive [at 4.52 µM] | –
COc1cccc(-c2c(C)n(Cc3c(F)cccc3C(F)(F)F)c(=O)n(C[C@H](NCCCC(=O)O)c3ccccc3)c2=O)c1F | – | – | inactive
C/C=C(/C)C(=O)O[C@H]1C(C)=CC23C(=O)C(C=C(CO)[C@@H](O)[C@]12O)[C@H]1[C@@H](C[C@H]3C)C1(C)C (stereo not given in full) | – | – | inactive
C[C@@H]1CC(=O)Nc2cccc(-c3cnn(C(C)(C)C)c3)c2N1 | -6.05% (inactive) | – | –
Cc1c(C(=O)Nc2ccc(Oc3ccnc4[nH]cc(-c5ccccc5)c34)c(F)c2)c(=O)n(-c2ccc(F)cc2)n1C | -20.6% (inactive) | – | –
COc1ccc2[nH]c3c(c2c1)CCN[C@]31CS[C@@H]2c3c(OC(C)=O)c(C)c4c(c3[C@H](COC1=O)N1[C@@H]2[C@H]2c3c(cc(C)c(OC)c3O)C[C@@H]([C@@H]1O)N2C)OCO4 | -15.3% [at 9.73 µM] (inactive) | – | –
[2H]c1nc(C)nc([2H])c1-c1cc(NC[C@@H](C)c2cccc3c(C(=O)NC)ccnc23)ncn1 | -7.22% (inactive) | – | –
CCOc1ccc(-n2c([C@@H](C)N(Cc3cccnc3)C(=O)Cc3ccc(F)c(C(F)(F)F)c3)nc3ncccc3c2=O)cc1 | -17.9% (inactive) | – | –
O=C(/C=C/N1C[C@H]2C[C@@H]1CN2c1ccccn1)c1ccccc1O | 2.42% (inactive) | – | –
Cc1cccc(/C=N/Nc2cc(N3CCOCC3)nc(OCCc3ccccn3)n2)c1 | -7.87% (inactive) | – | –
CO[C@@H]1[C@@H](O)[C@H](O)[C@@H](n2c3c(Cl)cccc3c3c4c(c5c6cccc(Cl)c6[nH]c5c32)C(=O)NC4=O)O[C@H]1CO | -19.7% (inactive) | – | –
CNCCCOc1cc(F)c(-c2c(Cl)nc3ncnn3c2N[C@@H](C)C(F)(F)F)c(F)c1 | 1.39% (inactive) | – | –
CC1(N)CCN(c2cccnc2NC(=O)c2nc(-c3ncccc3C(F)(F)F)cnc2N)CC1 | -14.1% (inactive) | – | –
COc1cc2c3c(n(CCCN4CCOCC4)c(=O)c2cc1OC)-c1cc2c(cc1C3=O)OCO2 | -10.8% (inactive) | – | –

Compound | activity change, negative = inhibition | outcome | Potency
CN1C(=O)N[C@H](Cc2c[nH]c3c(Cl)cccc23)C1=O | -4.24% (inactive) | – | –
CC#Cc1cncc(-c2ccc3c(c2)[C@@]2(N=C(C)C(N)=N2)C2(CCC(OC)CC2)C3)c1 (stereo not given in full) | -9.21% (inactive) | – | –
OC[C@H]1NC[C@@H](O)[C@@H](O)[C@@H]1O | -2.02% (inactive) | – | –
CC1Cc2ccccc2N1C(=O)Cc1nc(N2CCOCC2)cc(=O)[nH]1 (stereo not given) | – | inactive | –
CN1CCN(C(=O)[C@H]2[C@@H](C(=O)O)[C@H]3CC[C@@H]2O3)CC1 | 3.36% [at 9.73 µM] (inactive) | – | –
C[C@H](NC(=O)/C(C#N)=C/c1cccc(Br)n1)c1ccccc1 | -6.56% (inactive) | – | –
Cc1cc2cc(Oc3ccnc(Nc4cccc(CS(=O)(=O)NCCN(C)C)c4)n3)ccc2[nH]1 | -4.38% (inactive) | – | –
O=C(O)c1ccc(O)c2ncccc12 | – | inactive | –
COc1cc(OC)c(/C=C/S(=O)(=O)Cc2ccc(OC)c(OP(=O)(O)O)c2)c(OC)c1 | -17.8% (inactive) | – | –
O=C(/C=C\n1cnc(-c2cc(C(F)(F)F)cc(C(F)(F)F)c2)n1)NNc1ccccn1 | 4.33% (inactive) | – | –
Cc1cc(O)c(-c2ccc([C@@H](C)CN)cc2)c2c1[nH]c(=O)c1sccc12 | 1.17% (inactive) | – | –
CC1=NN(c2ccc(C(=O)O)cc2)C(=O)/C1=C/c1ccc(-c2cc(C)c(C)cc2[N+](=O)[O-])o1 | -18.3% (inactive) | – | –
NC1=N[C@@]2(c3cc(NC(=O)c4ccc(F)cn4)ccc3F)COC[C@H]2CS1 | – | inactive | –
CN1C[C@@H]2c3ccccc3Oc3ccc(Cl)cc3[C@H]2C1 | -6.06% (inactive) | – | –
COC1=C2C[C@H](C)C[C@H](OC)[C@H](O)[C@@H](C)/C=C(/C)[C@H](OC(N)=O)[C@@H](OC)/C=C\C=C(\C)C(=O)NC(=CC1=O)C2=O | -54.4% (inactive) | – | –
COc1cc(OCc2cccc(-c3ccccc3)c2C)cc(OC)c1CN1CCCC[C@H]1C(=O)O | -14.9% (inactive) | – | –
COc1ccc(-n2cnc3cc(C(=O)N4CCCCC4)ccc32)cc1 | 4.88% (inactive) | – | –
O=C(C[C@@H]1C/C=C\CCC(=O)O[C@H](c2ccccc2)CNC1=O)NCc1ccc(Cl)cc1 | 2.82% (inactive) | – | –
C[C@H]1CC2[C@@H]3CCC4=CC(=O)C=C[C@]4(C)[C@@]3(F)[C@@H](O)C[C@]2(C)[C@@]1(O)C(=O)CO (stereo not given in full) | – | inactive | –
NS(=O)(=O)Oc1ccc2c3c(c(=O)oc2c1)CCCCC3 | – | – | 18 µM (active)
